From PubChem
PfG6PD inh: PfG6PD (Plasmodium falciparum) enzyme inhibition; PfGluPho enzyme, NADPH resazurin-diaphorase fluorescence; inhibition, % at 20 µM; hit rate 0.78% among 350,000; AID 504690;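 active = inhibition reaching at least a set limit at 20 µM in the primary screen, cut at about 59% in these data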;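 also: 0% = DMSO wells with substrate and 100% = DMSO wells lacking glucose-6-phosphate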
Neddyl block: cullin neddylation inhibition; AID 651699; P61081+Q13564; hit rate 0.58% among 360,000; calls only at 25 µM; TR-FRET cullin neddylation, biochemical; in the data active = inhibition above about 36%
KLK7 zymogen act: proKLK7 (human) activation, primary screen. P49862. purified proKLK7, EDANS-DABCYL substrate fluorescence; 100% is mature enzyme control, 0% vehicle. activation, % at 7 µM. hit rate 0.9% among 370,000. AID 652039;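 active = activation above the mean of all tested compounds plus 3 SD, computed per campaign excluding outliers beyond control limits, cut at about 13% in these data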
Target sequence (P49862 whole entry, looked up): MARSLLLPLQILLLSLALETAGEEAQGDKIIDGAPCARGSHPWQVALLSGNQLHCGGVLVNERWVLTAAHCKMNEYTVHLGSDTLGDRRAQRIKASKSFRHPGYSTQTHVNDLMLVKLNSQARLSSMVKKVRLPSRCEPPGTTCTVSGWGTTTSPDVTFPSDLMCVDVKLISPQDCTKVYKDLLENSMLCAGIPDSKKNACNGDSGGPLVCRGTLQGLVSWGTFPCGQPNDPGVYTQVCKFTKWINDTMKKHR
FAS TE block: FAS thioesterase (human) inhibition; P49327; recombinant FAS-TE, OMFH fluorogenic substrate, fluorescence endpoint; inhibition, % at 15 µM; hit rate 0.67% among 360,000;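 active = compounds whose normalised, plate-corrected inhibition of enzyme fluorescence in the single-dose primary screen is 50% or more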;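 also: 0% = DMSO with enzyme and 100% = substrate without enzyme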
PfG6PD confirm: confirmation of Plasmodium falciparum G6PD inhibitors | inhibition, % at 20 µM | shares compounds with PfG6PD inh | recombinant PfGluPho, NADPH-diaphorase-resazurin fluorescence | AID 504753 | hit rate 34% among 2,400;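 active = inhibition of at least 50% at 20 µM in any single replicate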;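 also: 0% = DMSO with substrate and 100% = DMSO lacking glucose-6-phosphate substrate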
Diaph ctr 10uM: diaphorase inhibition or oxidation at 10 uM NADPH. shares compounds with PfG6PD inh. diaphorase-coupled resazurin reduction, fluorescence, NADPH 10 uM. inhibition, % at 20 µM. hit rate 39% among 820;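 active = average inhibition reaching 50% or more with the compound at 20 µM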;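 also: resorufin red fluorescence formed as diaphorase reduces resazurin using NADPH; 0% = DMSO with enzyme and 100% = DMSO without enzyme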
Diaphorase 30uM: counter-screen for P. falciparum G6PD inhibitors: diaphorase inhibitors, oxidizers | Diaphorase/resazurin coupled assay, resorufin fluorescence, 30 uM NADPH | shares compounds with PfG6PD inh | hit rate 29% among 820 | inhibition, % at 20 µM | AID 504863;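 active = inhibition averaging 50% or more, tested at 20 µM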;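 also: 0% = DMSO with enzyme and 100% = DMSO wells lacking diaphorase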
The depositor's hits bear a star; i = inactive; x = no result shown. An excerpt weighted towards active compounds, which were near 2.7% of everything screened.

SMILES | PfG6PD inh | Neddyl block | KLK7 zymogen act | FAS TE block | PfG6PD confirm | others
COC(=O)C[C@@H]1CC[C@H]2[C@@H](COc3ccc(NC(=O)c4ccc(Cl)cc4)cc3C(=O)N2C)O1 | x | x | 0.2 | x | x
CSc1ccc(C(O)c2ncc(-c3cccc(F)c3)[nH]2)cc1 (stereo not given) | x | i | 1.8 | 1.9 | x
O=C(CSc1ccccc1)Nc1nnc(COc2ccc(Cl)cc2)s1 | 78.3* | i | 0.1 | 5.5 | 42.9
CCc1c(C)sc(NC(=O)C2CCCCC2C(=O)O)c1C(N)=O (stereo not given) | 73.9* | i | 0.3 | -1.5 | 32.0
O=C(c1nc2nc(-c3ccccc3)cc(C(F)(F)F)n2n1)N1CCOCC1 | -7.2 | i | 0.4 | -1.0 | x
OC(c1cccc(Cl)c1)c1nc(-c2ccoc2)cs1 (stereo not given) | x | i | -1.1 | 3.0 | x
COc1ccc(C)cc1Nc1n[n+](-c2ccccc2)c(-c2c(OC)ccc3ccccc23)s1 | 115.0* | i | 0.3 | -150.9 | 75.2* | Diaph ctr 10uM=68.7*;Diaphorase 30uM=50.0
O=c1[nH]nc(CNc2ccc(O)cc2)c2ccccc12 | 59.4* | i | 0.1 | -0.3 | 48.4* | Diaph ctr 10uM=1.2;Diaphorase 30uM=6.3
Cc1ccccc1CN1CCCCC(NC(=O)c2ccccc2F)C1=O (stereo not given) | x | x | -0.2 | x | x
CCCOc1ccc(N2C(=O)CC(SC(=NC)Nc3ccc(F)cc3)C2=O)cc1 (stereo not given) | -20.6 | i | 0.2 | -1.3 | x
COc1cc(C(=O)NC2CCCCN(Cc3ccc(Cl)cc3)C2=O)cc(OC)c1OC (stereo not given) | x | x | -0.8 | x | x
Cc1ccc(-c2cc(-c3nnc(SCC(=O)N4CCOCC4)n3N)[nH]n2)cc1 | x | x | 0.7 | x | x
C#CCCN([C@@H](CC(C)C)C(=O)OC)S(=O)(=O)c1ccccc1Br | x | x | 0.8 | x | x
O=[N+]([O-])c1ccccc1S(=O)(=O)N1CCC(c2cn3ccccc3n2)CC1 | x | x | -0.8 | x | x
COCCCN1C(=O)[C@H](CC(=O)NCc2ccccc2)[C@]2(C(=O)OC)CCCCC=C12 | x | x | 0.1 | x | x
O=C(Oc1ccc(Br)cc1C(=S)N1CCOCC1)c1ccc([N+](=O)[O-])cc1[N+](=O)[O-] | 59.7* | i | 0.9 | -19.6 | 21.9
Cc1nc2ccc(NC(=S)N3CCCC3)cc2nc1C | -11.3 | i | 0.3 | -1.7 | x
CC(C)(C)c1csc(NC(=O)Cn2cnc3ccccc3c2=O)n1 | 68.3* | i | -0.7 | -1.5 | -4.3
O=C(CSc1nc2ccccc2o1)N/N=C/c1ccco1 | 24.3 | i | -0.4 | -4.5 | x
Cc1c(C(=O)N(Cc2ccccc2Cl)C2CCS(=O)(=O)C2)oc2ccccc12 (stereo not given) | 96.0* | i | 0.8 | 25.9 | 57.3* | Diaph ctr 10uM=58.8*;Diaphorase 30uM=45.8
COc1cc(OC)c(NC(=O)c2cc3ccccc3cc2O)cc1Cl | 84.8* | x | -60.8 | 36.5 | 23.4
CC(C)N1CCc2c(sc(NC(=O)c3nc4ccccc4s3)c2C(N)=O)C1 | 33.8 | i | -0.9 | -5.1 | x
O=C(O)COn1c(-c2ccc(Cl)cc2)nc2ccc(Cl)cc21 | 60.3* | i | -0.1 | -6.0 | 35.5
Cc1ccc(Cc2c(-c3ccc(C)cc3)nc3cc(C)ccn23)cc1 | 63.1* | i | -2.4 | 15.2 | 6.3
COC(=O)[C@H](CC(C)C)N1Cc2nnn(CC3CCCCC3)c2-c2ccccc2S1(=O)=O | x | x | 0.8 | x | x
SMILES | PfG6PD inh | Neddyl block | KLK7 zymogen act | FAS TE block | PfG6PD confirm | others
Cc1cc(SCC(=O)N/N=C/c2ccco2)nc2ccccc12 | 79.6* | i | 0.5 | 3.4 | 52.2* | Diaph ctr 10uM=57.6*;Diaphorase 30uM=48.4
COC(=O)c1ccc(/C=N\NC(=O)c2c(C)nc3ccc(Cl)cn23)cc1 | -3.1 | i | x | -7.7 | x
COc1cc(O)c(NC(C)=O)c2nonc12 | 64.1* | i | -0.1 | -4.8 | 42.9
CCc1cc[n+](C2=C([O-])c3ccccc3C(=O)/C2=N\S(=O)(=O)c2cccs2)cc1 | 95.3* | i | -0.4 | 2.9 | 72.3* | Diaph ctr 10uM=65.8*;Diaphorase 30uM=74.8*
CSC(=S)NN=C(C)c1cccc(C)n1 | 95.3* | i | 0.1 | 2.5 | 30.4
Cc1ccc(Cc2c(-c3ccc(Cl)cc3)nc3cc(C)ccn23)cc1 | 96.3* | i | -0.1 | 19.1 | 3.3
CCOC(=O)CNc1c(-c2ccc(OC)cc2)nc2ccc(Cl)cn12 | 74.2* | x | 6.7 | 2.7 | 26.0
Cc1sc2ccccc2c1CNC[C@H]1O[C@@H](n2cnc3c(N)ncnc32)[C@H](O)[C@@H]1O | 7.5 | i | 0.3 | -4.3 | x
O=C1CCC[C@@H]2[C@@H](Cc3ccccc3)[C@H](N3CCN(c4ccccc4)CC3)C[C@@H]3CCN1[C@@H]32 | 107.0* | i | -0.3 | 35.8 | 55.9* | Diaph ctr 10uM=59.7*;Diaphorase 30uM=46.6
COC(=O)CCCC1=CC2=CC(=O)C(C)(OC(=O)c3cccs3)C(=O)C2=CN1C1CC1 (stereo not given) | 61.7* | i | 0.9 | -10.7 | 6.5
CCN(CC)C(=O)C1CCCN(c2ccc([N+](=O)[O-])cc2/C=N/NC(=O)c2ccc([N+](=O)[O-])cc2)C1 (stereo not given) | 5.4 | i | -0.2 | 43.7 | x
CCOc1ccc(-c2cc(C(=O)N3CCC(C)CC3)c3ccccc3n2)cc1 | 11.1 | x | -20.4 | 12.4 | x
C=CCSc1nc2sc3c(c2c(=O)n1CC)CCc1ccccc1-3 | 84.4* | i | 0.2 | 16.5 | 50.6* | Diaph ctr 10uM=-16.0;Diaphorase 30uM=-0.7
Cc1ccc(OCc2nnc(SCC(=O)c3ccc(-c4ccccc4)cc3)n2Cc2ccco2)cc1 | x | x | -1.1 | x | x
CSc1ncc(C(=O)O)c(C)n1 | 1.9 | i | -0.3 | -6.2 | x
Cc1c(O)ccc2c(CC(=O)N[C@@H](Cc3c[nH]c4ccccc34)C(=O)O)cc(=O)oc12 | 7.5 | x | -27.6 | 0.7 | x
CC(C)(C)c1ccc(S(=O)(=O)N2CCCC(C(=O)NCc3ccco3)C2)cc1 (stereo not given) | x | x | 0.2 | x | x
Nc1nc2ccccc2n1/N=C/c1ccc(Br)cc1 | 65.8* | i | 0.4 | 3.8 | -3.8
O=C(NC1CCCC1)c1ccc(COc2ccccc2)o1 | x | x | 0.2 | x | x
COC(=O)c1sc(NC(=O)c2cc(-c3ccccc3)nc3ccccc23)c(C#N)c1C | 64.7* | i | 0.1 | 9.7 | 43.0
COc1ccc(CN2C[C@]3(C=C(C)Cn4c(=O)n(-c5ccccc5)c(=O)n43)N=C2NC(=O)c2ccccc2)c(OC)c1 | x | x | 0.3 | x | x
O=S(=O)(c1ccc2oc(=S)[nH]c2c1)N1CCOCC1 | 65.6* | i | 0.0 | -6.6 | 19.5
COc1ccc(-c2cn3cccnc3n2)cc1NC(=O)C(C)Oc1ccccc1 (stereo not given) | 5.4 | x | -30.3 | -0.8 | x
CCC(CC)NC(=O)COC(=O)c1ccc(OCC(=O)Nc2ccccc2OC)c(OC)c1 | -2.2 | i | -0.8 | -4.4 | x
CCCCCCNC(=O)C1CSCCS(=O)(=O)N1Cc1ccc(OC)cc1 (stereo not given) | x | x | 0.6 | x | x
CCN(CC)c1ccc(NC(=O)c2ccccc2Br)cc1S(=O)(=O)Nc1ccccc1OC | 86.1* | i | -1.0 | 27.4 | 63.6* | Diaph ctr 10uM=-20.6;Diaphorase 30uM=-19.3
CC(=O)Oc1ccc2nc(/C=C/c3ccc(C=O)cc3)oc(=O)c2c1 | 1.7 | i | -0.1 | 2.7 | x
